Only a selection was taken, and hits are over-represented in it overall.
KDM5B inhibitor – blocks human KDM5B histone demethylase activity. Potency, µM (series often up to 57.7 µM), actives largely listed as inhibitors. 220,000 tested, 2.6% active. Q9UGL1. KDM5B demethylase, FDH-coupled NADH fluorescence (FDH is formaldehyde dehydrogenase); active = well fitted inhibition curve with a large enough effect; also: 0% is about no effect; nearly all actives have a fitted effect of over 70% in size
Target sequence (Q9UGL1 whole entry, looked up): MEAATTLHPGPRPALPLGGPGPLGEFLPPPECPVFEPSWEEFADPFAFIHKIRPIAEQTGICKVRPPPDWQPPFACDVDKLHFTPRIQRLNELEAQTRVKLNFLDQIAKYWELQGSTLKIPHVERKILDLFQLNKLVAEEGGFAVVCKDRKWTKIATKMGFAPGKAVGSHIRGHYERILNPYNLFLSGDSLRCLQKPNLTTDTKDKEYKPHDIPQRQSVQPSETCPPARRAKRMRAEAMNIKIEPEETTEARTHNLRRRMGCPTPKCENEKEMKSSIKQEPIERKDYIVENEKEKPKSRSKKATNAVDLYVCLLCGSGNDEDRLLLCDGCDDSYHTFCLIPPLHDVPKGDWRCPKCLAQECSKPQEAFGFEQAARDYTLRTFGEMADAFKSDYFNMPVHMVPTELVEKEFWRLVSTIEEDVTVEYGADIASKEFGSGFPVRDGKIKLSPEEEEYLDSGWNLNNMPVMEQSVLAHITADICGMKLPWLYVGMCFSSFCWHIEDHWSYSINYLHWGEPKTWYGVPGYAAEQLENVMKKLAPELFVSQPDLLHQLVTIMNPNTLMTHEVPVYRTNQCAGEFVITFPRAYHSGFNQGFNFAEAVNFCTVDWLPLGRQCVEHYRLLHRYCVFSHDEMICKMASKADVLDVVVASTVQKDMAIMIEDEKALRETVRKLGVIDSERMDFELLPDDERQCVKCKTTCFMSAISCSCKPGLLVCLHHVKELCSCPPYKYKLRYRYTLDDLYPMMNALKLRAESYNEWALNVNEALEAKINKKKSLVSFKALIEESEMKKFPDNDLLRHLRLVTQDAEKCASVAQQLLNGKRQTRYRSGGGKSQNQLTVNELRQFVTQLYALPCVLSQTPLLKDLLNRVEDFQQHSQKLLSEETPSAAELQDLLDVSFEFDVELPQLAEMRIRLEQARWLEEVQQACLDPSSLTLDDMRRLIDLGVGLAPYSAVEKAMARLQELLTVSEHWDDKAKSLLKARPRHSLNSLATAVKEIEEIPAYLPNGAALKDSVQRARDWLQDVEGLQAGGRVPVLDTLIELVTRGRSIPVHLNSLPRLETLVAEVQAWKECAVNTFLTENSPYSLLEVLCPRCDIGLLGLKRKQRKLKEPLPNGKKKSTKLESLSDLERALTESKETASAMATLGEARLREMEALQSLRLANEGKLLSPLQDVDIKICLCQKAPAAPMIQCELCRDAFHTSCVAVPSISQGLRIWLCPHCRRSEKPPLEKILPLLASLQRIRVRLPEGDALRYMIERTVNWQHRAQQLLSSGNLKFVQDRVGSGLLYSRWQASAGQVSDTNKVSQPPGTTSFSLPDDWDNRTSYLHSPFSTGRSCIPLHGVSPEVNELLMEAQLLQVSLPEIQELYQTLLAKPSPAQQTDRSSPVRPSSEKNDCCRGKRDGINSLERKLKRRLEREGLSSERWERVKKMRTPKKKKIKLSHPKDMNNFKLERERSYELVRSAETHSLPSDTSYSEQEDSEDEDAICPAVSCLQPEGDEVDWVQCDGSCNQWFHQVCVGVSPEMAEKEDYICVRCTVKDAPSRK
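Inhibition is measured as reduced NADH fluorescence generation from FDH coupling to formaldehyde release. Truncated KDM5BΔAP at 200 nM final acts on H3K4me3 peptide (12.5 µM in substrate mix) in pH 7.5 HEPES buffer with Tween-20, 30 min, room temperature.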
Active calls of the source: *; i = inactive. Potency is read from the fitted curve at half-maximal effect.

SMILES	KDM5B inhibitor
CC(C)(NC1CCCCC1)c1nnnn1-c1ccccc1	i
CCN(Cc1noc(CC(C)C)n1)C(=O)c1ccc(C2CCCNC2)cc1 (centres undefined)	i
Cc1cc(-c2cc3[nH]ccc3c(C(=O)NCc3c(C)cc(C)[nH]c3=O)n2)ccn1	11µM*
O=C(O)c1cccc(-c2cccc(O)c2)c1	i
CCc1ccc(CNC(=O)C2CCN(c3cc(C(F)(F)F)ncn3)CC2)cc1	28µM*
COc1cccc(C(=O)Nc2nonc2-c2ccc(OC(C)C)cc2)c1	i
O=C1NC2(CN(C(=O)c3ccccc3F)C2)Oc2ccccc21	i
O=c1c2ccccc2nc(-c2ccc(Cl)cc2)n1CCCCOc1ccc(F)cc1	i
Cc1nn2c(c1-c1cccnc1N1CCOCC1)N(CC1CC1)CCC2	35µM*
Cc1ccc2nc(C)c(C(=O)N3CCC(C)CC3)cc2c1	i
COc1ncccc1-c1cc(C(=O)NCc2c(C)cc(C)[nH]c2=O)c2c(c1)N(C(C)C)CCO2	28µM*
Cc1ccc(OCC(=O)N2CCCC(CO)(CCOc3ccccc3)C2)cc1 (centres undefined)	i
COc1ccc(CCc2nc3nccc(-c4ccco4)n3n2)cc1OC	i
O=C(NCc1ccccc1)c1noc(-c2ccc3c(c2)OCO3)n1	i
O=C(CSc1nc(-c2ccccc2F)nc2cc(=O)[nH]n12)N1CCc2ccccc21	i
CCN1CCN(c2ccc(C(=O)N3CCC(N4CCOCC4)CC3)cn2)CC1	i
O=C(N/N=C/c1ccc([N+](=O)[O-])s1)C1CCCCC1	i
CC(=O)Nc1cc(-c2ccc(=O)n(C(C)C(=O)Nc3c(C)cc(C)cc3C)n2)ccc1C (centres undefined)	i
COCCN(Cc1ccccn1)Cc1cc(=O)c2cc(C)cc(C)c2[nH]1	28µM*
O=C(Nc1ccsc1)N[C@H]1C[C@H]2C(=O)NC[C@@H](CCC(=O)N3CCCC3)N2C1	i
COc1cccc(C(=O)N2CCC3(C2)C(=O)N(CCc2ccccc2)c2ccccc23)c1 (centres undefined)	i
Cc1occc1C(=O)N[C@@H]1CN(c2ccncn2)C[C@H]1CN(C)C	i
CCCc1c(C(=O)OCC)[nH]c2c1C(=O)CC(c1ccc(OC)c(OC)c1)C2 (centres undefined)	i
COCCn1cnc2ccc(-c3ccccc3)nc2c1=O	35µM*
C=CCn1c(N2CCOCC2)nc2c1c(=O)n(C)c(=O)n2C	i
SMILES	KDM5B inhibitor
O=C1COc2ccc(-c3ccc(F)cc3)nc2CN1Cc1ccccc1F	i
CNC(=O)CCn1ncc2cc(OC3CCc4cccc(-c5ccnc(C)c5)c43)ccc21 (centres undefined)	i
CN(C)C(=O)N1CCC2(CC1)CN(C(=O)Cc1cccc(O)c1)Cc1ccccc1O2	i
CC(C)CC(=O)N(c1ccc(Br)cc1)C1C=CS(=O)(=O)C1 (centres undefined)	i
COc1ccc(C(=O)N2CCC[C@H]2c2nc(-c3ccc(OC)c(OC)c3)no2)c(C)c1	28µM*
CCCCNC1C2CC3CC(C2)CC1C3 (centres undefined)	i
Cc1ccc2c(=O)cc(C(=O)Nc3ccc(S(=O)(=O)N(C)c4ccccc4)cc3)oc2c1	i
Cc1ccccc1-c1cc(-c2c(C)noc2C)c2cncn2c1	i
Cn1cc(CNC(=O)C[C@@H]2C[C@H]3O[C@H](CNC(=O)Nc4ccc(F)cc4)[C@@H](O)[C@H]3O2)cn1	i
CC(C)CNC(=O)[C@H](C)NC(=O)OCc1ccccc1	i
Cc1c(S(=O)(=O)c2ccccc2)c(NC(=O)C(C)C)n(Cc2ccccc2)c1C	i
CNC(=O)[C@@H]1CN(C(=O)c2cc3cc(OC)ccc3[nH]2)C[C@H]1COC	32µM*
Cc1cc(C(=O)NCCN(C)C)c2ccccc2n1	i
Cc1c(-c2ccccc2F)[nH]c2ccc(CNC(=O)Cn3ccc(=O)[nH]c3=O)cc12	32µM*
Cc1ccccc1CSc1nc2nccnc2c(=O)n1Cc1ccc2c(c1)OCO2	i
O=C(CCc1ncc(-c2ccc(F)cc2F)o1)Nc1cccc(C(=O)NC2CC2)c1	i
CC(C)CNC(=O)NC(=O)CSC1=Nc2ccccc2CS1	i
COc1cccc(Nc2ncc3c(n2)C(C)(C(=O)N2CCCC2)CC3)c1 (centres undefined)	i
CCOCCn1c(-n2nc(C)cc2C)nc2c1c(=O)n(C)c(=O)n2C	i
CCCCOc1ccc2c(=O)c(Oc3ccc(OC)cc3)c(C(F)(F)F)oc2c1	i
O=Cc1cc(Cc2ccccc2Cl)cc(Br)c1O	i
COc1ccc(N2CC(c3noc(-c4ccccc4F)n3)CC2=O)cc1OC (centres undefined)	i
CCC(C)NC(=O)C(=O)NCCc1c[nH]c2ccccc12 (centres undefined)	i
O=C1CC2(CCN([S+](=O)([O-])c3cccc(C(F)(F)F)c3)CC2)Oc2ccccc2N1c1ccccc1	i
CCCNC(=O)CNC(=O)Cn1c(-c2ccccc2)cc2ccccc21	i
SMILES	KDM5B inhibitor
COc1ccc(-c2ccc3c(c2)C(=O)N2CCN(C(=O)c4cccc(F)c4)C[C@@H]2C(=O)N3)cc1	18µM*
CC(=O)NNC(=O)CC1Sc2ccccc2NC1=O (centres undefined)	i
CC(Cc1ccc2c(c1)OCO2)CN1CCC(CO)(CN2CCCC2)CC1 (centres undefined)	i
Cc1cc(C)cc(NC(=O)C2=Cc3sc4c(c3CS2)CCCC4)c1	i
O=C(NCc1ccc2c(c1)CCN2C(=O)c1ccncc1)c1ccc(Cl)cc1	i
COCCCNC(=O)CSc1nc(-c2ccc(OC)cc2)[nH]c1-c1ccc(OC)cc1	i
O=C(NCc1cccs1)c1cc2n(n1)CC(c1ccc(Cl)cc1)OC2 (centres undefined)	i
Cc1nn(CC(O)c2ccc(F)cc2)c(=O)c2ccccc12 (centres undefined)	i
O=C(O)C12CC3CC(C1)CC([N+](=O)[O-])(C3)C2	i
C/C(=N\NC(=O)C1CC1c1ccccc1)c1ccncc1 (centres undefined)	i
O=C(NCc1nnc2ccc(-c3ccc(Cl)cc3)nn12)c1cc(F)ccc1Cl	16µM*
Cc1ccc2nc3c(n2c1)C(c1ccccc1OCCN(C)C)CC(=O)NC3 (centres undefined)	32µM*
COCCN1C(=O)[C@@H]2C[C@@H](CN2Cc2ccc3ccccc3n2)Oc2ccccc21	32µM*
CCCC(NC(=O)NCc1ccc(F)cc1)C(=O)N(C)CC(=O)N(CC)CC (centres undefined)	i
Cc1noc(C)c1-c1cc2c(c(-c3ccccc3F)c1)C(=O)N(C)C2	i
COCCOC1CCOC2(CCN(C(=O)CCc3nc4ccccc4s3)CC2)C1 (centres undefined)	i
CC(C)Nc1oc(-c2ccco2)nc1S(=O)(=O)c1ccc2c(c1)OCCO2	i
CN(C)C[C@@H]1CN(c2ccncn2)C[C@H]1NC(=O)NC1CCCCC1	i
CN(C)Cc1nnc(C2CC(NC(=O)c3nc4ccccc4[nH]3)C2)n1C (centres undefined)	22µM*
COc1cc(OC)c(NC(=O)CCc2nnc(C(=O)Nc3ccc(C)cc3)s2)cc1Cl	i
COc1ccc(CNC(=O)N2CCC(Cc3nc(-c4ccncc4)n[nH]3)C2)cc1 (centres undefined)	i
CCn1c(=O)c2ccnn2c2ccc(C(=O)O)cc21	22µM*

Source: PubChem BioAssay
